ALDH1A1 inh: ALDH1A1 (human) enzyme inhibition; P00352; Purified ALDH1A1, NADH fluorescence, propionaldehyde substrate; Potency, µM (titrated, usually from 75.3 µM), inactives show top-dose activity, negative = inhibition, hits mostly inhibitors; actives 7.3% (n = 220,000); AID 1030; active means well fitted inhibition curve with a large enough effect, not every such curve was filed as active; inconclusive means small, poorly fitted or top-dose-only effect, or another doubt; inactive means no such curve, though single readings can be large or run the other way;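 further: potency means the concentration at half of the fitted maximal effect; plate controls were no enzyme wells and a reference inhibitor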
Target sequence (P00352 whole entry, looked up): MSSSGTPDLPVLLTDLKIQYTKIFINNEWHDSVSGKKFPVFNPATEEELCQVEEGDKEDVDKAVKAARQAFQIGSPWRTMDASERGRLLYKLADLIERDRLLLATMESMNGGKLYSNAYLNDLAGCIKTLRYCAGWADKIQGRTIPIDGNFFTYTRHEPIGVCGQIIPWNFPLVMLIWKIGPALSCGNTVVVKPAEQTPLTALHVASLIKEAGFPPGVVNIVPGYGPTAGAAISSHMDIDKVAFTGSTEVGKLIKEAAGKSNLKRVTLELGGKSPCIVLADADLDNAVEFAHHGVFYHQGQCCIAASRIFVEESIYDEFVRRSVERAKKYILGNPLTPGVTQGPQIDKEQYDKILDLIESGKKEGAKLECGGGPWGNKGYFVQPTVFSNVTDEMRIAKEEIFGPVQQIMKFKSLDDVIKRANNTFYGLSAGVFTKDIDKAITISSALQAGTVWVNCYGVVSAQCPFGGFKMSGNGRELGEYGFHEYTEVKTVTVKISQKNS
HTT ATP protect: Huntington cell model cytoprotection by ATP luminescence; AID 1471; PC12 HTT-Q103 induced, cytoprotection, ATP luminescence, 40 h; actives 0.14% (n = 230,000); Potency, µM (series often up to 56.4 µM), inactives show cytoprotection (ATP increase), usual class: activators; further: potency means the concentration at half of the fitted maximal effect; % of control where 0% means no effect; nearly all actives have a fitted effect of over 45% in size
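PC12 cells stably carrying ecdysone-inducible Htt exon 1 (Q103)–GFP were induced with 100 nM tebufenozide (final) alongside library compounds in a dose series. Cytoprotection was scored as retained ATP by ATPlite luminescence.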
PNC assembly inh: perinucleolar compartment assembly inhibition; PC3M PTB-GFP, PNC prevalence imaging, 16 h; stronger effect = lower value; activity change (PNC), negative = inhibition, % at 10 µM; actives 3.1% (n = 140,000); AID 2417;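 active means readout at or below -70, meaning at least 70% loss of cells showing the perinucleolar compartment, a nuclear body marking cancer cells; inconclusive means readout between -30 and a set limit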;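 further: plate controls were DMSO wells for no effect and camptothecin positive control wells for full effect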
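Compounds are pinned in duplicate onto adhered PC3M cells stably expressing GFP-tagged PTB and incubated 16 h at 37 C. Cells are then fixed, nuclei stained with Hoechst, and PNC-positive cells counted.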
HttQ103 aggreg: reduces HttQ103-GFP aggregates in PC12 cells; PC12 HttQ103-GFP aggregates, Acumen cytometry, 40 h; Potency, µM (series often up to 46.1 µM), inactives show at the top dose activity change, negative = inhibition, most hits filed as inhibitors; actives 1.1% (n = 220,000); AID 1688; further: potency means the concentration at half of the fitted maximal effect; on the % scale 0 is the no-effect control and ±100 the full control effect; nearly all actives have a fitted effect of over 60% in size
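Compounds (qHTS titration) were added to PC12 cells expressing an ecdysone-driven HTT exon 1 Q103–GFP fusion after induction with 100 nM tebufenozide. Aggregate formation was measured as GFP objects in cell lysates.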
HPGD inh: blocks human HPGD enzyme activity | purified HPGD, NADH fluorescence kinetic, PGE2 substrate | Potency, µM, for the others: top-dose activity change, negative = inhibition, usual class: inhibitors | actives 4.3% (n = 150,000); active means well fitted inhibition curve with a large enough effect, not every such curve was filed as active; inconclusive means small, poorly fitted or top-dose-only effect, or another doubt; inactive means no such curve, though single readings can be large or run the other way; further: potency means the concentration at half of the fitted maximal effect; on the % scale 0 is the no-effect control and ±100 the full control effect
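20 nM HPGD preincubated 15 min at room temperature with compound in 50 mM Tris-HCl pH 8, 0.01% Tween 20. Started with 1 mM NAD+ and 30 uM prostaglandin E2; NADH fluorescence (360/450 nm) read 5 times over 30-s intervals, last minus first.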
CBFb-RUNX1 inh: CBF-beta/RUNX1 interaction disruption. Q01196+Q13951. AlphaScreen CBFb-His/RUNX1-biotin binding, biochemical. Potency, µM (series often up to 59.8 µM), for inactives: top-dose activity, negative = inhibition, hits mostly inhibitors. 230,000 tested, under 10 active. AID 1477; further: % of control where 0% means no effect
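His-tagged CBF-beta and biotinylated RUNX1 (30 nM each) were premixed 20 min at room temperature, exposed to compound for 15 min, then given nickel-chelate and streptavidin AlphaScreen beads (50 ng each). After 90 min, AlphaScreen signal was read.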
* marks the source's active call; other numbers are inactive results; ? = inconclusive; nt = not tested or not shown; [ ] = remark or other dose. Compounds with a hit are over-represented: about 11% of the library has one in this group of screens. Unless noted, the call rests on the fitted dose curve; in most records, active means well fitted curve in the direction sought with a large enough effect; inconclusive means small, poorly fitted or top-dose-only effect, or another doubt; inactive means no such curve, though single readings can be large; an effect the other way counts as inactive or inconclusive.

SMILES	ALDH1A1 inh	HTT ATP protect	PNC assembly inh	HttQ103 aggreg	HPGD inh	CBFb-RUNX1 inh
Cc1nn(CC(=O)Nc2cccnc2)c(=O)c2ccccc12	5%	nt	nt	nt	nt	0%
CC(=O)c1cnc2nc(C)nn2c1C	-3%	8%	-23	-6%[9.22 µM]	-8%	7%
COC(=O)c1ccc(C(NC(=O)OCc2ccccc2)/C(=C/[C@@H](C)C(=O)Nc2ccc(OC)cc2)c2cccnc2)cc1 (some centres undefined)	-3%	-22%	nt	nt	-16%	0%
C#CCN1C(=O)C(O)(CC(=O)c2ccc(OC)c(OC)c2)c2ccccc21 (centres undefined)	0.35µM*	-24%	?	-5%	-15%	2%
CC(=O)Nc1ccc(NC(=O)C2CCC(CNS(=O)(=O)c3cccc4nsnc34)CC2)cc1 (centres undefined)	?	21%[10 µM]	nt	16%	nt	0%
COc1ccccc1N1CCN(Cc2cc(Br)c(O)c3ncccc23)CC1	?	-50%	5	10µM*	-5%	?
O=S(=O)(c1ccc(NC(=S)Nc2ccccc2)cc1)N1CCOCC1	20µM*	nt	19	10%	-6%	1%
OC1OC[C@H](O)[C@@H](O)[C@@H]1O (some centres undefined)	nt	nt	nt	nt	nt	14%
CCCC(C)c1nnc(NC(=O)c2cc(C(=O)OC)cc([N+](=O)[O-])c2)s1 (centres undefined)	7.9µM*	-8%	41	-10%	11µM*	-5%
COCCNC(=O)CCCCCN1C(=O)CCC1=O	12%	7%[0.074 µM]	-16	?	16µM*	6%
COc1ccc(-n2c(=O)c(C)nc3cnc(N4CCNCC4)nc32)cc1	?	-21%	nt	nt	-21%	nt
Cc1cc(-c2csc(NC(=O)c3ccc(C#N)cc3)n2)c(C)n1Cc1ccco1	2%	-7%[10 µM]	-15	5%	-2%	-6%
Cc1ccc(NC(=O)CCCCCN2C(=O)c3ccccc3C2=O)nc1	-9%	36%[10 µM]	?	?	-10%	10%
CCCC(c1nnnn1CC(=O)OCC)N(Cc1cc2c(C)cc(C)cc2[nH]c1=O)C1CCCC1 (centres undefined)	8.9µM*	-13%	-2	51%	-19%	2%
O=C(O)CCCN1C(=O)/C(=C/C=C/c2ccco2)SC1=S	nt	-14%[10 µM]	nt	14%[9.22 µM]	nt	8%
CCNC(=S)N/N=C/c1cc(C)n(-c2ccc(Cl)cc2)c1C	-1%	-39%	nt	-2%	nt	?
CCSc1nc2c(c(=O)n1Cc1ccccc1)SC(C)C2 (centres undefined)	?	5%	?	28µM*	-17%	-5%
O=C(NCc1cccs1)C1CCC(CNS(=O)(=O)c2cccc3nsnc23)CC1 (centres undefined)	22µM*	-14%	?	-10%	-24%	1%
Cc1csc2ncc(C(=O)Nc3ccon3)c(=O)n12	?	35%[10 µM]	351	-14%	?	-2%
COc1ccc(-n2c(=O)c(-c3cn(C)c4ccccc34)nc3cnc(N4CCOCC4)nc32)cc1	?	-33%	nt	nt	nt	nt
OC[C@@H]1OC(O)[C@@H](O)[C@H](O)[C@@H]1O (some centres undefined)	nt	nt	nt	nt	nt	4%
CCOC(=O)N1CCc2c(sc(NC(=O)CN3CCN(C)CC3)c2C(=O)Nc2ccccc2)C1	14µM*	-41%	nt	10%	nt	6%
CN(CCC#N)S(=O)(=O)c1ccc2[nH]cc(C(=O)NCCc3ccccc3)c(=O)c2c1	25µM*	nt	58	0%	?	-17%
Cc1ccc(-c2nnc3ccc(SCC(=O)Nc4cc(C)on4)nn23)cc1	2%	5%	-1	3%	-26%	5%
CN(C)/C=N/c1cnc(C(=O)c2ccc(Cl)cc2)n1C	-1%	-9%	9	2%	16µM*	-7%
COc1ccc(C2C(C#N)=C(N)Oc3c2c(C)nn3-c2ccccc2)cc1Cn1nc(C)c([N+](=O)[O-])c1C (centres undefined)	5µM*	-26%	1	21%	?	?

Screening results (PubChem)
